High-throughput results as filed in PubChem BioAssay.
Sampled rows, rich in hits. Any-hit rate of the full collection: about 1.7%.
GLP1R ag – agonists of human GLP-1 receptor. P43220. HEK293 GLP-1R CRE-luciferase, luminescence, 4-6 h; cells express a hypersensitive GLP-1R form. Potency, µM (doses to about 45.6 µM), for inactives: at the highest dose activation, usual class: activators. 380,000 tested, 0.007% active. AID 624172; further: % of control where 0% means no effect
GLP1R cytotox – cytotoxicity in counter-screen for GLP-1R inverse agonists; HEK293 cAMP-luciferase reporter cells, luminescence, 24 h; AID 624418; Potency, µM (series often up to 38.3 µM), without a hit: at the top dose activity change, negative = inhibition, usual class: inhibitors; 410,000 tested, 0.13% active;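 further: loss of luciferase light is scored as toxicity; on the % scale 0 is the no-effect control and ±100 the full control effect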
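1536-well qHTS counterscreen of the MLSMR; 200 cells/uL, 12 h pre-incubation, 23 nL cpd, 24 h at 37 deg C 5% CO2, luciferase detection reagent, 12 min RT, luminescence. Inhibition = undesired.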
GLP-1R inv ag – GLP-1 receptor (human) inverse agonism; P43220; Potency, µM (series often up to 38.3 µM), for inactives: at the highest dose activity change, negative = inhibition, usual class: inhibitors; HEK293 GLP-1R CRE-luciferase, luminescence, 24 h; GLP-1R form is constitutively active; 410,000 tested, 1.6% active; further: on the % scale 0 is the no-effect control and ±100 the full control effect; nearly all actives have a fitted effect of over 55% in size
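Luminescence readout: a drop in cAMP-driven luciferase signal flags inverse agonism at a constitutively active GLP-1R stably expressed in HEK293. Compound exposure lasted 24 hr at 37 deg C, 5% CO2.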
PTHR1 agonist – activates the human parathyroid hormone receptor PTHR1; AID 743266; 410,000 tested, 0.075% active; Potency, µM (titrated, usually from 115 µM), inactives show top-dose activation, usual class: activators; HEK293 GP2 PTHR1 cells, GloSensor cAMP luminescence, 1 h; further: nearly all actives have a fitted effect of over 55% in size
Target sequence (Q03431 whole entry, looked up): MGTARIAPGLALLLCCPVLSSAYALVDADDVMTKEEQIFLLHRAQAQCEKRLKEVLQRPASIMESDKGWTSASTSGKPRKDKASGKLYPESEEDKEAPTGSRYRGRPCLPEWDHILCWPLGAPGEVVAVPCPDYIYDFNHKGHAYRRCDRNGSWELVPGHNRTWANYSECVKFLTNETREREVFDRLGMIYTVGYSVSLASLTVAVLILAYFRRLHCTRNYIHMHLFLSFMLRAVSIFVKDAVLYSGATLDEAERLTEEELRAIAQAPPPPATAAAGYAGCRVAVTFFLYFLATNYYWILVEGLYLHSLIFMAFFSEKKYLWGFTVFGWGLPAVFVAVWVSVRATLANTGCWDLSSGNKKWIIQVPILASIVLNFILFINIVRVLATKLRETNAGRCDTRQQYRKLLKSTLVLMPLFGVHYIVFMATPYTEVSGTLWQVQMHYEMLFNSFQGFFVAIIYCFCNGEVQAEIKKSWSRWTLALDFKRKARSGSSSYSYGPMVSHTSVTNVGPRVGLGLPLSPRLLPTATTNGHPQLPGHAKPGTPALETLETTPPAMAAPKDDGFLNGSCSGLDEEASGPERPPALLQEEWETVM
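HEK-293-derived GP2 cells expressing PTHR1 and a GloSensor cAMP reporter, 3,000/well, plated overnight, given luciferin plus IBMX (each 0.5 mM as added) for 1 h at 37 °C, then compound for 1 h at 37 °C. Luminescence was read after 15 min at room temperature.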
* marks the source's active call; other numbers are inactive results; i = inactive; ? = inconclusive; · = no result shown; [ ] = remark or other dose. The call rests on the fitted dose curve; in most records, active means well fitted curve in the direction sought with a large enough effect; inconclusive means small, poorly fitted or top-dose-only effect, or another doubt; inactive means no such curve, though single readings can be large; an effect the other way counts as inactive or inconclusive. Potency means the concentration at half of the fitted maximal effect.

SMILES	GLP1R ag	GLP1R cytotox	GLP-1R inv ag	PTHR1 agonist
CC(C)(C)[C@H]1COC(=O)[C@H](NC(=O)OCC2c3ccccc3-c3ccccc32)C/C=C\C[C@@H](CC(=O)N(CCO)Cc2ccccc2)C(=O)N1	-1%	13%	11%	-1%
COc1ccc(CNC(=O)CCc2c(C)c3cc4c(C)coc4c(C)c3oc2=O)cc1OC	·	7%	9%	-8%
CCCCCCCCCCCCCCCC(=O)O[C@@H]1CC(C)=C(\C=C/C(C)=C\C=C/C(C)=C\C=C\C=C(C)\C=C\C=C(C)\C=C\C2=C(C)C[C@@H](OC(=O)CCCCCCCCCCCCCCC)CC2(C)C)C(C)(C)C1	-8%	·	·	·
CC(=O)Nc1ccc(-c2ccnc3c2CC(C(=O)NCc2cccc(Cl)c2)O3)cc1 (configuration not stated)	?	?	3.5µM*	i
Nc1ccn([C@@H]2O[C@H](CNCc3cnc(N4CCOCC4)nc3)[C@@H](O)[C@H]2O)c(=O)n1	0%	-27%	0%	-26%
Cc1cc(C)c(S(=O)(=O)NC2CC(C)(C)NC(C)(C)C2)cc1Br	-1%	-10%	11µM*	i
CN(C)CCCn1c(=O)n(CCc2ccccc2)c(=O)c2c3c(sc21)CCCCC3	11%	20%	?	-17%
O=C(NCc1ccccc1Cl)c1ccc(CS(=O)(=O)c2ccccc2)o1	-2%	4%	3%	-16%
Cc1cccc(NC(=S)NC(C)(C)CC(C)(C)C)c1	22%	?	10µM*	-48%
COc1ccc(-c2cn[nH]c2-c2ccc(OC)cc2O)cc1	-2%	?	10µM*	i
CCC(C(=O)OCC(=O)Nc1cc(C)ccc1OC)c1ccccc1 (configuration not stated)	22%	-8%	10µM*	i
O=C(N/N=C/c1ccccc1OC(=O)c1ccc2c(c1)OCO2)c1cccc(F)c1	0%	?	10µM*	i
O=C1[C@H]2[C@@H](c3ccc(Cl)cc3)N3C(=O)N(c4cccc(Cl)c4)C(=O)[C@@]3(Cc3ccc(Cl)cc3)[C@H]2C(=O)N1C1CCCCC1	-6%	-16%	4µM*	i
Cc1cccc(/C=C/c2onc(C)c2[N+](=O)[O-])n1	-1%	?	2.8µM*	-27%
Cc1ccc(Cn2cc(/C=C(/C#N)C(=O)Nc3cccc(Cl)c3)c3ccccc32)cc1	·	-11%	7%	-26%
CCN(CC)CCCNC(=O)CCC(=O)Nc1ccc2nc(N3CCC(C)CC3)cc(C)c2c1	11%	16%	7.1µM*	i
Cc1ccc(-c2ocnc2C(=O)Nc2ccccc2NC(=O)c2ccccn2)cc1	13%	1.1µM*	?	-9%
O=C(c1ccccc1[N+](=O)[O-])N(CCc1ccccc1)Cc1ccccc1	8%	1%	?	-9%
CCN1CCN(c2ncc3c(n2)CCN(Cc2ccc(Br)s2)C3)CC1	·	-18%	3.2µM*	14%
CN1CCN(c2ncc3c(n2)CCN(Cc2ccc(Br)s2)C3)CC1	·	-21%	3.2µM*	17%
Cc1ccc(-n2nnc(-c3nccs3)n2)cc1	-8%	9%	2.8µM*	-9%
COc1ccc(Cl)cc1NS(=O)(=O)c1ccc(OC)c(OC)c1	-8%	2%	-2%	-23%[57.5 µM]
CC(C)(C)c1ccc(OCCCC(=O)Nc2cccc(S(=O)(=O)N3CCOCC3)c2)cc1	-2%	-16%	7.9µM*	-36%
Cc1ccc(C)c(N2N=C(C(=O)NCCN3C(=O)S/C(=C\c4cccnc4)C3=O)CCC2=O)c1	?	2%	17%	i
CCCOc1ccc(CN(C(=O)c2cc(=O)c3ccc(C)cc3o2)C2CCS(=O)(=O)C2)cc1 (configuration not stated)	·	-15%	27%	i
SMILES	GLP1R ag	GLP1R cytotox	GLP-1R inv ag	PTHR1 agonist
O=C(CSc1nnc(SCc2ccc(Cl)cc2)s1)N/N=C/c1c[nH]c2ccccc12	4%	?	?	-23%
Cc1ccc2[nH]c3c(c2c1)CN(C(=O)CN1CC(C)OC(C)C1)CC3 (configuration not stated)	6%	58%	-29%	i
Cc1ccc2c(c1)[C@H]1[C@H](CO2)[C@H](c2ccccc2)[C@]2(C)C(=O)Nc3ccc(Br)cc3C(=O)N12	-6%	5%	3.2µM*	i
Cc1ccc(Cn2c(C(C)Nc3nc(-c4ccc(F)cc4)cs3)nc3cc(Cl)c(Cl)cc32)cc1 (configuration not stated)	-6%	-24%	11µM*	16%
OC(c1ccc(F)c(F)c1)c1nc(-c2ccccc2)cs1 (configuration not stated)	-5%	-10%	-29%	-21%
CCOc1ccc(-c2cc(C)n3nc(C(=O)Nc4cc(Cl)ccc4O)cc3n2)cc1	-3%	1%	9%	i
O=C(NCc1ccco1)C(c1cccs1)N(C(=O)C1COc2ccccc2O1)c1cccc(O)c1 (configuration not stated)	-21%	-18%	11µM*	-4%[57.5 µM]
CC(C)(Oc1ccc(F)cc1)C(=O)OCC(=O)c1ccc(S(C)(=O)=O)cc1	5%	5%	-9%	i
Cc1cc(N2CCN(c3ccc(C(F)(F)F)cc3[N+](=O)[O-])CC2)c2ccccc2n1	-1%	?	7.9µM*	-49%
COC(=O)/C=C/C(=O)Nc1cccc(C(F)(F)F)c1	8%	?	7.9µM*	-12%
COc1cccc(-c2cc(C(F)(F)F)n3nc(N)nc3n2)c1	10%	-11%	123%	-13%[57.5 µM]
NS(=O)(=O)c1ccc(CNC(=O)C2(c3ccc(Cl)cc3)CC2)cc1	2%	-2%[7.66 µM]	12%[7.66 µM]	-11%
COc1cc(Br)c(C[N+]2(CCOCCC3CCC4CC3C4(C)C)CCOCC2)cc1OC (configuration not stated)	1%	·	·	·
Cc1cc(C(=O)NNC(=O)c2ccc(C)s2)c(C)o1	6%	2%	29%	i
CC(CC=O)CCCC(C)(C)O (configuration not stated)	3%	·	·	·
COc1ccc(-c2csc(NC(=O)c3ccccc3NS(=O)(=O)c3ccc(F)c(F)c3)n2)cc1	0%	?	?	-34%
COc1ccc(CNC(=O)C2(c3ccc(Cl)cc3)CC2)cc1	32%	5%	10µM*	-19%
Cc1ccc(C(C)C)cc1S(=O)(=O)NC1CC(C)(C)NC(C)(C)C1	4%	-15%	8.9µM*	-7%
Cc1ccc(Sc2c(C(=O)NCc3ccccc3C)[nH]c3ccccc23)cc1	·	3%	8%	-4%
O=C(Cc1ccc(Cl)cc1)Oc1cccc2cccnc12	22%	2.5µM*	-1%	?
NC(=S)NN=Cc1nccc2c(C(F)(F)F)cccc12	3%	?	1.3µM*	-14%
